Screening results (PubChem)
An excerpt weighted towards active compounds, which were near 4.1% of everything screened.
NALP1 yeast inh – blocks the NALP1 inflammasome reconstituted in yeast. S. cerevisiae NALP1/ASC/caspase-1 growth, X-gal OD620, 72 h. inhibition, % at 10 µM. hit rate 0.61% among 280,000. AID 2071; in the data active means inhibition mostly above about 24%, no sharp cut-off; inactive means mostly below about 32%
TIM10 inh – growth inhibitors of TIM10 yeast strain | S. cerevisiae TIM10 strain growth, BacTiter-Glo luminescence, 24 h | inhibition, % at 10 µM | hit rate 1.4% among 330,000 | AID 463195;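 active means inhibition of 40% or more at the single tested concentration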;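 further: wild-type TIM10 isogenic control strain grown at permissive 25 °C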
tim10-1 inh – inhibits growth of tim10-1 mutant yeast; inhibition, % at 20 µM; hit rate 2.2% among 330,000; S. cerevisiae tim10-1 ts strain growth, BacTiter-Glo, 24 h;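 active means inhibition of at least 40%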;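 further: mutant grown at 25 °C; 0% = DMSO wells with yeast and 100% = wells holding no yeast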
tim23-1 inh – growth inhibitors of tim23-1 mutant yeast | hit rate 1.3% among 330,000 | S. cerevisiae tim23-1 growth, BacTiter-Glo luminescence, 24 h | inhibition, % at 20 µM;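 active means growth inhibition of the mutant yeast at or above 50%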;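 further: temperature-sensitive mutant grown at 25 °C; plate controls were DMSO-treated mutant yeast for no effect and medium wells lacking yeast for full effect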
NALP3 yeast inh – blocks the NALP3 inflammasome reconstituted in yeast; hit rate 0.39% among 330,000; Yeast reconstituted NLRP3/ASC/caspase-1, beta-gal luminescence, 24 h; inhibition, % at 10 µM;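 active means inhibition of 50% or more; inactive means inhibition below 50%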;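 further: plate controls were induced DMSO wells for no effect and uninduced yeast grown without galactose for full effect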
tim10-1 conf – confirmation of tim10-1 mutant yeast growth inhibitors; shares compounds with tim10-1 inh; S. cerevisiae tim10-1 ts strain growth, BacTiter-Glo, 24 h; inhibition, % at 20 µM; hit rate 56% among 7,400; AID 463213;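 active means inhibition of yeast growth at or above a set limit in either of two repeat tests at 20 µM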;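 further: tim10-1 mutant grown at permissive 25 °C to find synthetic lethal compounds; 0% = DMSO yeast wells and 100% = medium wells without yeast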
* = called active by the depositor; x = not tested or not shown; ! = not confirmed by another sample.

SMILES | NALP1 yeast inh | TIM10 inh | tim10-1 inh | tim23-1 inh | NALP3 yeast inh | tim10-1 conf
O=C(CCc1nnc2n(Cc3ccccc3)c(=O)c3ccccc3n12)NCCN1CCOCC1 | 7.2 | 3.6 | -15.8 | -13.0 | 16.2 | x
CC(C)N(Cc1ccccc1)C(=S)NC1CCCCC1 | 6.0 | 15.8 | 51.4* | 18.4 | -2.9 | 25.5
N/C(=N\OC(=O)CCCOc1ccc(Cl)cc1Cl)c1ccccn1 | -11.0 | 39.5 | 59.1* | 21.0 | 23.1 | 39.0*
Cc1cccc(C)c1NC(=O)C[N+](C)(C)CC(O)COc1cccc2ccccc12 (stereo unspecified) | 2.1 | 8.1 | 9.5 | 12.3 | -0.9 | x
N#C/C(=C\C=C\c1ccccc1[N+](=O)[O-])C(=O)NCc1ccccc1 | 8.9 | 38.1 | 45.0* | 48.9 | 14.8 | 34.9*
CCC(=O)c1ccc(OCC(=O)OCC(=O)N2c3ccccc3CC2C)cc1 (stereo unspecified) | x | -1.8 | 40.8* | 40.1 | 10.3 | 35.2*
CCN1CCSc2ccc(C(=O)NCc3cccc(Br)c3)cc21 | 7.4 | 11.0 | 41.3* | 46.3 | 3.8 | 35.3*
CC1CCc2c(sc3ncnc(SC(C)C(=O)NCC4CCCO4)c23)C1 (stereo unspecified) | x | 11.2 | 3.3 | 26.5 | 17.8 | x
COc1ccc(OC)c(/C=C2\SC(N3CCCC(C)C3)=NC2=O)c1 (stereo unspecified) | 13.2 | 11.1 | 43.2* | 41.1 | 2.1 | 27.9
N/C(=N\OC(=O)c1cccc(Br)c1)c1ccc(Br)cc1 | 4.1 | 4.2 | -30.9 | 12.6 | 16.7 | x
Cc1cc(C(=O)N(C)CC(=O)Nc2ccc(F)c(F)c2F)no1 | 15.8 | -2.1 | -17.2 | -7.3 | 8.3 | x
COc1ccc(N=c2scc(-c3ccc(OC)cc3)n2CCO)cc1 | 3.7 | 9.1 | 40.7* | 40.6 | 16.9 | 25.1
CCOC(=O)c1ccc(N2C(=O)CC(C(=O)OC)=C2C)cc1 | 24.1 | -6.4 | 53.7* | 10.7 | 9.8 | 38.0*
N#C/C(=C/c1ccc(N2CCCCCC2)o1)c1ccc(Cl)cc1 | 18.1 | 38.5 | 46.6* | 48.5 | 34.7 | 28.2
COc1ccc(NC(=O)CNC(=O)Cc2cccc3ccccc23)cc1 | x | 17.5 | -32.5 | 4.4 | 12.3 | x
CCn1c(SCc2ccccc2)nnc1-c1cccs1 | -77.2 | 30.7 | 39.1 | 37.1 | 14.2 | x
O=C(Cc1coc2ccc3ccccc3c12)N1CCN(c2ncccn2)CC1 | 16.3 | 19.7 | 42.6* | 30.5 | 27.2 | 24.0
Cc1ccc(C(=O)N2CCC3(CC2)Oc2ccc(F)cc2C(=O)C32CC(c3ccc(Cl)cc3)=NO2)s1 (stereo unspecified) | 12.7 | -6.1 | 50.8* | 0.3 | 16.4 | 32.8*
Oc1ccccc1-c1ccn[nH]1 | x | -9.8 | -3.7 | 2.4 | 23.2 | x
COC(=O)c1cccnc1-n1c(=O)c2cccnc2n(Cc2ccc(Cl)cc2)c1=O | 16.6 | 37.8 | 49.0* | 45.1 | 4.6 | 36.8*
Cc1ccccc1NS(=O)(=O)c1cc(C(=O)N2CCc3ccccc3C2)ccc1C | 8.9 | 4.5 | 42.3* | 37.0 | 3.8 | 32.7*
Cc1scc(C(=O)N2CCN(c3ccc(Cl)cc3)CC2)c1C | -25.3 | 26.8 | 36.8 | 29.7 | 3.4 | x
O=C(Nc1nc(-c2ccco2)c(-c2ccco2)s1)c1ccc(F)cc1F | x | 16.4 | 40.2* | 25.4 | 5.4 | 43.3*
CC(=O)NCCSc1ccc(S(=O)(=O)N2CCCC2)cn1 | x | 0.3 | -6.2 | -9.7 | 6.3 | x
Cc1ccc(C)c(N2CCN(C(=O)c3ccc4nc(-c5ccco5)c(-c5ccco5)nc4c3)CC2)c1 | 27.3 | 4.6 | 43.7* | 2.3 | 6.5 | 37.0*
SMILES | NALP1 yeast inh | TIM10 inh | tim10-1 inh | tim23-1 inh | NALP3 yeast inh | tim10-1 conf
COc1cccc(/C=N/n2c(C)nc3ccccc32)c1OC | 16.0 | 38.7 | 43.7* | 47.5 | 21.7 | 31.0
Cc1[nH]c(=O)[nH]c(=O)c1S(=O)(=O)Nc1ccc(F)cc1F | 17.4 | -3.0 | 5.7 | 3.6 | -20.9 | x
O=S(=O)(Nc1cc(Cl)ccn1)c1ccc(Cl)cc1 | -8.5 | 2.9 | 42.0* | 36.4 | -3.2 | 23.2
Nc1nc(-c2ccccc2)c(N=Nc2ccccc2Cl)s1 | 24.8 | 38.4 | 54.7* | 26.2 | 37.1 | 26.8
Cc1ccc(F)cc1NC(=O)C12CC3CC(C1)CC(n1cnc([N+](=O)[O-])n1)(C3)C2 | 2.0 | 22.5 | 6.6 | -0.6 | -9.0 | x
COc1ccc(S(=O)(=O)NCC2(N3CCOCC3)CCCCC2)cc1OC | x | -1.1 | 6.3 | 1.0 | 24.5 | x
COc1ccc(COn2nnc3ccc(S(=O)(=O)N4CCOCC4)cc32)cc1F | x | 2.5 | 4.7 | 12.5 | 10.1 | x
CCOCCCN(C(=O)Cn1nnc(-c2ccc(C)o2)n1)C(C(=O)NC1CCCC1)c1ccc(C)o1 (stereo unspecified) | 3.4 | 12.9 | 10.9 | 19.8 | 3.5 | x
COc1cc(/C=C/C(=O)N2C(=O)c3cccc(N)c3C2=O)cc(OC)c1OC | -2.6 | 37.3 | 43.2* | 22.1 | -4.0 | 28.9
COC(=O)c1sc(NC(=O)c2ccc(Cn3cc(Cl)cn3)o2)c(C#N)c1C | 23.3 | 13.2 | 44.4* | 19.6 | 5.2 | 30.0*
Cc1cc2n(n1)C(c1cn(-c3ccccc3)nc1C)Nc1ccccc1-2 (stereo unspecified) | 16.7 | 22.9 | 14.1 | 22.3 | 17.1 | x
Cc1ccc(C(C)C)c(OCC(=O)Nn2c(=O)[nH]c3ccccc3c2=O)c1 | 14.9 | -11.3 | 16.1 | 16.1 | 7.5 | x
Clc1ccc(-c2nc3cnccn3c2Nc2ccc3c(c2)OCO3)cc1 | 42.0 | 25.8 | 45.4* | 49.5 | 1.8 | 35.4*
Cn1nnc2ccccc2c1=O | -16.4 | -4.4 | 0.7 | 8.8 | 3.2 | x
COc1cc2c(C#N)c(N3CCCC3)nc(N)c2c(N)n1 | x | 27.0 | 43.4*! | 47.6 | 2.4 | 21.8
Cc1c(Cl)cccc1NC(=S)N1CCOCC1 | 32.4 | -1.0 | -3.9 | 6.9 | 11.0 | x
O=[N+]([O-])c1ccccc1SN(Cc1ccccc1)c1ccccn1 | -16.2 | 35.8 | 42.3* | 9.3 | -57.7 | 21.5
O=C(CCCc1ccccc1)NC12CC3CC(CC(C3)C1)C2 | 6.0 | 11.0 | 11.7 | 40.8 | 29.3 | x
CCOC(=O)c1c(-c2ccc(C)o2)csc1NC(=O)COC(=O)c1cccs1 | -72.8 | 21.0 | 41.8* | 41.8 | 19.7 | 30.0
COc1ccc(NS(=O)(=O)c2ccc(N3C(=O)CCC3=O)cc2)cc1 | 18.6 | -8.7 | 10.0 | -4.5 | 4.5 | x
Cc1nc(Nc2ccc(Cl)cc2Cl)sc1C(=O)Nc1ccccc1 | 21.9 | 15.1 | 47.5* | 28.6 | 38.9 | 31.1*
COc1cccc(C(=O)Nc2nc3ccccc3s2)c1 | 17.6 | 21.7 | 10.2 | 36.2 | 23.3 | x
Fc1c(F)c(C(F)(F)F)c(F)c(F)c1N/N=C\c1cccs1 | 3.9 | 37.2 | 47.2* | 43.4 | 8.3 | 68.7*
COCCN1Cc2cccc(C(=O)Nc3ccc(C)cc3)c2C1=O | 11.9 | 17.3 | 43.4* | 23.2 | 13.4 | 28.1
O=C(NC1CCCCC1)C(c1cccnc1)N(C(=O)c1csnn1)c1ccc(F)cc1 (stereo unspecified) | 22.8 | -18.6 | -1.2 | 5.4 | 12.6 | x
CN(/N=C/c1cc(Br)cc(Br)c1O)c1ccccc1 | 15.2 | 24.3 | 43.0* | 19.7 | 20.4 | 35.3*
CC1CCCCC1n1c(=S)[nH]c2ccccc2c1=O (stereo unspecified) | 4.3 | 34.2 | 41.8* | 38.3 | -0.3 | 2.8
